Results on 31 compounds are retold here after ChEMBL document CHEMBL1961873, “Compounds: GSK PKIS; Assays: Nanosyn kinase panel” (2012).

“And” between values parts separate entries of the source, which are not always exact repeats. Identical values can stand only once.

A word on the inhibition: it is the drop in the measured response relative to a control, in per cent.
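Further: reported as mean inhibition, part of the GSK PKIS dataset.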

The target of the assay is T1, Homeodomain-interacting protein kinase 4 (Homo sapiens) (UniProt Q8NE63).
T1 sequence (whole entry): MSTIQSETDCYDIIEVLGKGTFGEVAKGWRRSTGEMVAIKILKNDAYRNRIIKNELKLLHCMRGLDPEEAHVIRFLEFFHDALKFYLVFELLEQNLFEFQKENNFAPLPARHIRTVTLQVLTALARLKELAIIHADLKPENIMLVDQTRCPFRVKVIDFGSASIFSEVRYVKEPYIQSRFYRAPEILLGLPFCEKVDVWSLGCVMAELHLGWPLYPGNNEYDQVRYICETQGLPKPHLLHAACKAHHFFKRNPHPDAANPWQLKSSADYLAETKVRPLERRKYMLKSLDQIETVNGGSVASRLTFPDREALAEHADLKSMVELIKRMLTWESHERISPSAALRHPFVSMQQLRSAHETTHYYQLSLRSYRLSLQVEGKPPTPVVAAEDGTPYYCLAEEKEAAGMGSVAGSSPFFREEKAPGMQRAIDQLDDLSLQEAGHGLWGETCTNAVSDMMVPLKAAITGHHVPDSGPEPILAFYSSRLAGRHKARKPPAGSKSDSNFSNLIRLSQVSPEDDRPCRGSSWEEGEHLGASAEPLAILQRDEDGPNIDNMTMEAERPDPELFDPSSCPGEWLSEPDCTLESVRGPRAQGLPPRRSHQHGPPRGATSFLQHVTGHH
Particulars: at 0.1 µM.
Take `CNC(=O)c1ncccc1Nc1nc(Nc2cc3c(cc2OC)CCCN3C(=O)CN(C)C)nc2[nH]ccc12`: the inhibition is 3.67%.

In the case of `Cc1ccc(-c2cc3c(NC(=O)C4CC4)ncnc3o2)cc1`, the inhibition stood at 1.44%.

As for `CNC(=O)c1sc(-n2cnc3cc(OC)c(OC)cc32)cc1OCc1ccccc1C(F)(F)F`, the inhibition worked out at 1.98%. On to `O=C(O[C@H]1CN[C@H](C#Cc2cc3ncnc(Nc4ccc5c(ccn5Cc5cc(F)ccc5F)c4)c3s2)C1)N1CCOCC1`, for which the inhibition is 0.47%. As for `CN1CCN(Cc2ccc(-c3cc4ncnc(Nc5ccc(OCc6cccc(F)c6)c(Cl)c5)c4s3)o2)CC1`, the inhibition was -0.43% and 2.01%. `CCn1c(-c2nonc2N)nc2cncc(C(=O)NCCNC)c21`: the inhibition is -0.44%. To `CCS(=O)(=O)c1ccc(OC)c(Nc2ncc(-c3cccc(F)c3)o2)c1` belongs 4.37%; to `COC(=O)Nc1nc2cc(Oc3ccc(NC(=O)Nc4ccccc4)cc3)ccc2[nH]1`, 3.11%; to `COc1c(C(N)=O)cc(-c2ccc(Cl)cc2)cc1-c1ccc(S(N)(=O)=O)cc1`, 0.4%. `CC1(C)CC(n2cnc(-c3ccc(F)cc3)c2-c2ccnc(N)n2)CC(C)(C)N1`: the inhibition is -0.06%. As for `CCCNc1cccc(-n2ncc3c(N/N=C/c4ccncc4)ncnc32)c1`, the inhibition worked out at 4.71%. Take `CN(c1ccc(NC(=O)NCCN2CCOCC2)cc1)c1ccnc(Nc2ccc(CS(C)(=O)=O)cc2)n1`: the inhibition is 6.23%. In the case of `CCOc1ccc2c(-c3ccnc(Nc4cc(OC)cc(C(F)(F)F)c4)n3)cnn2n1`, the inhibition was 4.81%. `COc1cccc(-n2ncc3c(N/N=C/c4ccc(C(=O)NCCN(C)C)cc4)ncnc32)c1`: the inhibition stood at 49.5%. For `COc1ccc(-c2nn3ncccc3c2-c2ccnc(Nc3ccc(F)c(F)c3)n2)cc1`, the inhibition was 1.49%. For the compound `Cc1c2ccc(N(C)c3ccnc(Nc4cccc(S(N)(=O)=O)c4)n3)cc2nn1C`, the inhibition is -0.24%. In the case of `N#Cc1cccc(Nc2ncc(-c3ccccc3)o2)c1`, the inhibition was 6.92%. With `CC1=C(C(=O)Nc2ccc3[nH]ncc3c2)C(c2ccc(F)cc2)N=C(c2ccc(C(F)(F)F)nc2)N1` (stereo unspecified), the inhibition came to 0.68%. As for `NS(=O)(=O)c1ccc(N/N=C2\C(=O)Nc3cccc(CCc4ccncc4)c32)cc1`, the inhibition was determined as 0.72%. Consider `O=C(O[C@H]1CN[C@H](C#Cc2cc3ncnc(Nc4ccc5c(cnn5Cc5ccccc5)c4)c3s2)C1)N1CCOCC1`, for which the inhibition was -1.27%.

Take `CS(=O)(=O)Nc1ccc(-c2cc(-c3ccccc3)cc(C(N)=O)c2N)cc1`: the inhibition is 0.57%. For the compound `FC(F)(F)CNc1nccc(-c2cnn3ncccc23)n1`, the inhibition was -0.95%. For the compound `CS(=O)(=O)CCNCc1ccc(-c2ccc3ncnc(Nc4ccc(OCc5ccccc5)cc4)c3c2)o1`, the inhibition is 0.8%. Regarding `CN(C)CCNC(=O)Nc1ccc(N(C)c2ccnc(Nc3ccc(CS(C)(=O)=O)cc3)n2)cc1`, the inhibition was 0.19%.

Regarding `NC(=O)c1ccc2c(-c3ccnc(NCCCO)n3)c(-c3ccc(F)cc3)nn2c1`, the inhibition is 5.71%. For the compound `c1ccc(-c2n[nH]cc2-c2ccnc(-c3ccc(OCCn4ccnc4)cc3)c2)nc1`, the inhibition is -0.24%.

Turning to `c1cnn2ncc(-c3ccnc(NCCCN4CCOCC4)n3)c2c1`, the inhibition is -0.89%. In the case of `CN1CCC(n2cnc(-c3ccc(F)cc3)c2-c2ccnc(NCCO)n2)CC1` it was 2.19%; in that of `COc1cc(N2CCN(C(C)C)CC2)ccc1Nc1nc(Nc2cccc3ncccc23)c2cc[nH]c2n1`, 1.11%. In the case of `COc1ccc(Nc2ncc(-c3ccccc3)o2)cc1OC` it was 3.61%; in that of `CC1=C(C(=O)Nc2ccc3[nH]nc(C)c3c2)C(c2ccc(C(F)(F)F)cc2)CC(=O)N1` (stereo unspecified), 3.59%.
